Screening results deposited in PubChem BioAssay by several laboratories.
Sampled rows, rich in hits. Any-hit rate of the full collection: about 27%.
CYP2C19 act – activators of human cytochrome P450 2C19; recombinant CYP2C19, luciferin-H EGE luminescence; stronger effect = higher value; 0 = fully inhibited enzyme, 1 = untreated enzyme; activation factor at 5 µM; P33261; 96,000 tested, under 10 active;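 active = activation factor of at least 2 at 5 µM in the primary screen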;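 also: 0 = wells with 2.5 mM tranylcypromine and 1 = vehicle-only wells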
CYP2C9 activ – increases human cytochrome P450 2C9 activity; AID 1024; activation factor at 5 µM; 96,000 compounds, 1.4% hits; recombinant CYP2C9, luciferin-H conversion, luminescence; stronger effect = higher value; factor 1 = untreated enzyme, 0 = blocked; P11712;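 active = activation factor of 2 or more for CYP2C9 at a 5 µM dose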;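 also: 0 = sulfaphenazole-blocked wells and 1 = vehicle-only wells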
Target sequence (P11712 whole entry, looked up): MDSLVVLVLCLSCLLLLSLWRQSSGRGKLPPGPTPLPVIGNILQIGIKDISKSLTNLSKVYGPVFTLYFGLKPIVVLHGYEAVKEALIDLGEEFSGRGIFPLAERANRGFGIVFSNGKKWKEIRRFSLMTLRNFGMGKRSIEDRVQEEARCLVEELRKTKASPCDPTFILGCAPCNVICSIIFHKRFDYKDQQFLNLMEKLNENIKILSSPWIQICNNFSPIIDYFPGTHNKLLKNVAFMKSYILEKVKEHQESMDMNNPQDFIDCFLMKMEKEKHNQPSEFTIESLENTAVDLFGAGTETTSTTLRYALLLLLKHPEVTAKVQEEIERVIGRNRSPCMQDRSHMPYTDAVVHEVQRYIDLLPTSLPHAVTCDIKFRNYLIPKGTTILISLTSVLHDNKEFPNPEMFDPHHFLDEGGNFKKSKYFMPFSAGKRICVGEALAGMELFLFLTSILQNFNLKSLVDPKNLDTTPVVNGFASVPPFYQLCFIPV
Cav32 inh – human Cav3.2 channel inhibition, primary screen; O95180; Cav3.2-expressing cells, Fluo-4 calcium fluorescence FDSS; stronger effect = lower value; B-score at 10 µM; 100,000 compounds, 4% hits;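 active = single-dose well whose peak fluorescence ratio is a statistical outlier from its plate by either plate-standardised score or position-corrected B-score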
CYP2C19 inhib – blocks human cytochrome P450 2C19. AID 778. 96,000 compounds, 21% hits. inhibition, % at 5 µM. CYP2C19 Supersomes, luciferin-H EGE luminescence, 30 min. P33261;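 active = CYP2C19 inhibition above a set limit at 5 µM in the primary screen, cut at about 50% in these data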;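 also: plate controls were negative control wells for no effect and 2.5 mM tranylcypromine positive control for full effect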
CYP2C9 inh – blocks human cytochrome P450 2C9 | P11712 | CYP2C9 Supersomes, luciferin-H conversion, luminescence | inhibition, % at 5 µM | 96,000 compounds, 20% hits;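 active = blocking of liver enzyme CYP2C9 beyond about 50% at 5 µM, limit read from the data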
* = called active by the depositor; x = not tested or not shown.

SMILES	CYP2C19 act	CYP2C9 activ	Cav32 inh	CYP2C19 inhib	CYP2C9 inh
Cc1ccc(-c2noc(CSc3nnc(CCc4ccccc4)n3-c3ccccc3)n2)cc1	0.2	0.2	-4.24	83.0*	75.8*
O=C(c1cccs1)N1CCN(S(=O)(=O)c2ccccc2)CC1	0	0.3	-0.0976	97.0*	70.0*
Cc1ccc(C(=O)N2CCC(C)CC2)cc1C	x	x	-2.59	x	x
CC/C(O)=C1\C(=O)CC(c2ccccc2)CC1=NCCc1c(C)[nH]c2ccc(C)cc12 (centres undefined)	x	x	-4.59*	x	x
C=CCn1c(SCC(=O)Nc2c(C)n(C)n(-c3ccccc3)c2=O)nc2sc(C)c(-c3ccccc3)c2c1=O	0.9	0.8	-2.41	12.1	24.1
CCOC(=O)C1=C(C)NC(C)=C(C(=O)OCC)C1c1cc2ccc(C)cc2[nH]c1=O	0.7	0.5	-5.06*	25.1	53.5*
O=C1C2ON(c3ccccc3)C(c3cccnc3)C2C(=O)N1c1ccc(Cl)c(Cl)c1 (centres undefined)	0.3	0.5	-1.42	67.5*	46.2
CCCOc1ccc(CC(=O)NCC2(c3ccccc3)CCOCC2)cc1OC	0.7	0.7	0.879	27.7	32.3
COc1ccc(/C=N/n2c(C)cc(C)c(C(N)=O)c2=O)cc1	1	1	0.358	-0.6	0.4
Cc1cc(C(=O)OCC(=O)N2CC(C)CC(C)C2)c(C)o1 (centres undefined)	0.5	0.8	0.648	54.8*	15.5
COC(=O)c1[nH]c2ccc(Cl)cc2c1NC(=O)Oc1ccccc1	1	1	-0.0532	-2.2	0.3
O=C(NCCc1ccc(Cl)cc1)C1CCC(CNc2c(N3CCCCC3)c(=O)c2=O)CC1 (centres undefined)	x	x	0.189	x	x
O=S(=O)(c1cccc(-c2nc3ccccc3s2)c1)N1CCOCC1	0.9	1	-0.0149	12.4	0.3
Cc1ccccc1Cn1nc(C)c(NC(=O)c2noc3c2CCc2ccccc2-3)c1C	0.4	0.2	-6.86*	57.5*	78.7*
CCCc1[nH]nc2c1C(c1cccc(OC)c1)C(C#N)=C(N)O2 (centres undefined)	0.3	0.2	0.467	72.9*	76.2*
O=S(=O)(NCC1CCCO1)c1ccc(S(=O)(=O)N(Cc2ccccc2F)C2CCCCC2)cc1 (centres undefined)	x	x	0.406	x	x
COc1cc2c(cc1OC)C(c1cccnc1)CC(=O)N2 (centres undefined)	1	0.9	-0.0646	-4.1	6.6
Cc1ccnc(NS(=O)(=O)c2ccc(NC(=O)c3c(-c4ccccc4Cl)noc3C)cc2)n1	x	x	-0.38	x	x
CC1(c2ccccc2)CC2CC(c3ccccc3)N1O2 (centres undefined)	0.1	0.5	-0.39	92.0*	53.7*
CCn1c(NC(=O)Nc2cccc(C)c2C)cc2sccc21	0.5	0.7	x	47.4	26.2
COc1ccc(N(CC(=O)NCc2ccc3c(c2)OCO3)S(C)(=O)=O)cc1OC	0.8	0.9	-1.49	19.3	13.3
COc1ccc2c(c1)C(C)(CCN)C(=O)N2C (centres undefined)	x	x	0.725	x	x
O=C(CCn1c(=O)oc2ccccc21)Nc1nc2ccccc2s1	0.5	0.4	-4.64	52.5*	59.2*
COc1cc(NC(=O)Cn2nnc(-c3ccccc3N)n2)cc(OC)c1	0.6	0.5	-3.88	40.0	54.1*
CN1c2ccccc2C(C)(C)C12C=Nc1c(ccc3ccccc13)O2 (centres undefined)	0.9	0.7	0.454	6.9	33.0
SMILES	CYP2C19 act	CYP2C9 activ	Cav32 inh	CYP2C19 inhib	CYP2C9 inh
O=C(c1ccc2c(c1)OCO2)N1CCN=C1SCc1cccnc1	0.2	0.3	0.439	75.6*	67.4*
N#Cc1c(NC(=O)Cn2c(=O)oc3ccccc32)oc(-c2ccccc2)c1-c1ccccc1	0.9	0.2	-1.46	11.9	75.7*
CC(C)Cn1c(SCc2nnc(-c3cccs3)o2)nc(O)cc1=O	0.8	0.3	-0.197	24.5	74.8*
COCCNC(=O)c1ccc(NS(=O)(=O)c2cc(C)ccc2C)cc1	1	0.8	0.721	2.7	22.8
CCn1c(C)nc2cc(C(=O)NNS(=O)(=O)c3c(C)c(C)cc(C)c3C)ccc21	0.5	1	x	54.8*	-2.0
COc1cc(OC)c(C2=NOC(C(=O)NCc3ccc4c(c3)OCO4)C2)cc1Cl (centres undefined)	0.1	1.2	-2.31	92.9*	-15.9
CSc1nc(N)c2c3c(sc2n1)COC(C(C)C)C3 (centres undefined)	0.1	0.9	-1.2	94.5*	12.0
COc1ccc(-c2nnc(-c3cccnc3)o2)cc1	0.8	0.9	0.201	22.3	8.7
Cc1c(C(=O)NCCn2ccc3ccccc32)cccc1[N+](=O)[O-]	x	x	-0.144	x	x
Cc1cccc(Cn2c(SCCN3CCCCC3)nc3c2c(=O)[nH]c(=O)n3C)c1	x	x	1.18	x	x
Oc1cccc(-c2nc3c4c(ncn3n2)-c2ccccc2CC42CCCC2)c1	1	0.8	0.53	-1.8	23.2
CCOC(=O)N1CCN(C(=O)CS(=O)(=O)c2cn(Cc3ccc(F)cc3)c3ccccc23)CC1	x	x	-0.242	x	x
C[N+]1([O-])[C@@H]2Cc3cc4c(cc3[C@@H]1Cc1cc3c(cc12)OCO3)OCO4 (some centres undefined)	x	x	0.802	x	x
Oc1ccccc1-c1cc(-c2ccc3c(c2)OCCO3)n[nH]1	0.8	0.7	x	21.1	26.8
CCOC(=O)N1CCN(C(=O)Nc2sc3nc4n(c(=O)c3c2C)CCC(C)CC4)CC1 (centres undefined)	0.9	0.6	-0.0464	10.4	35.9
Cc1cccc(OCC(=O)N2CCN(C(=O)CCC3CCCC3)CC2)c1	0.4	0.5	-1.16	61.5*	50.7*
C=CCOc1c(Br)cc(CNc2ccc(NC(=O)CCC)cc2)cc1OCC	0.5	0.3	-5.41*	53.9*	70.9*
Cc1cc(Cl)c(S(=O)(=O)N2CCSCC2)cc1OCC(N)=O	0.7	3*	-0.2	25.8	-204.8
Cc1cc(C)cc(CSc2nnc(C)c(=O)[nH]2)c1	0.8	0.1	0.421	15.8	85.6*
COCCOC(=O)c1[nH]c2c(c1C)C(=O)CC(c1ccco1)C2 (centres undefined)	0.5	0.3	-2.29	46.7	72.3*
Cc1ccc(N(CC(=O)N2CCn3c2nc2ccccc23)S(=O)(=O)c2c(C)n[nH]c2C)cc1	0.8	0.4	0.55	24.7	63.8*
COCCNC(=O)CS(=O)(=O)Cc1nc(-c2ccc(C)cc2)oc1C	0.8	0.7	0.826	19.6	25.4
COC(=O)C1=C(C(=O)OC)SC2(S1)C(C(=O)OC)=C(C(=O)OC)SC1=C2c2cc(C)ccc2NC1(C)C	0.2	0.1	0.238	82.4*	86.9*
N#Cc1ccccc1OCC(=O)OCC(=O)c1ccc2c(c1)NC(=O)CO2	0.3	0.4	-0.0298	66.9*	59.1*
Cc1cccc(N2C(=O)CC(N(O)c3ccccc3)C2=O)c1 (centres undefined)	0.6	1.4	-0.394	40.9	-37.9
COc1ccc(C2=Nn3c(nnc3-c3cccnc3)SC2)cc1OC	0.8	0.8	0.786	15.3	23.1
Cc1ccc(N(C(=O)Cn2nnc3ccccc32)C(C(=O)NCc2ccco2)c2cccnc2)cc1 (centres undefined)	0.3	0.9	1.39	65.0*	6.1
c1ccc(CN2CCOCC2)cc1	1	1.1	0.855	-4.3	-7.4
CCn1c(SCC(=O)N2CCN(c3ccccc3F)CC2)nnc1-c1ccoc1C	0.5	0.5	0.745	53.6*	52.9*
